This is a sample that favours compounds with a hit; in the whole collection about 5.3% have one here.
MARV entry inh: inhibitors of Marburg virus binding or cell entry; Marburg virus pseudotyped entry inhibition, cell reporter; Potency, µM (top dose mostly 37.8 µM), for inactives: at the highest dose activity change, negative = inhibition, usual class: inhibitors; hit rate 1.8% among 300,000; calls by dose curve; tested in HEK293 cells
HCV inh: HCV inhibition; Huh7.5.1 HCVcc-Cre infection, luciferase reporter, 44 h; Potency, µM (highest dose often 41.8 µM), for inactives: top-dose activity change, negative = inhibition, most hits filed as inhibitors; hit rate 3.4% among 340,000; active = well fitted inhibition curve with a large enough effect; inconclusive = small, poorly fitted or top-dose-only effect, or another doubt; inactive = no such curve, though single readings can be large or run the other way
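Infectious HCVcc-Cre (~0.5 moi) was added to cells just after compound, with cells seeded 4 h earlier at 1,000 per well. Luciferase activity after 44 h culture reported infection; substrate was incubated 15 min at room temperature before reading.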
Vaccinia mCherry: vaccinia inhibition (mCherry reporter); Vaccinia virus mCherry reporter infection, fluorescence; Potency, µM (top dose mostly 36.5 µM), without a hit: at the top dose activity change, negative = inhibition, actives largely listed as inhibitors; hit rate 0.63% among 310,000; calls by dose curve; tested in A549 cells; note: nearly all actives have a fitted effect of over 35% in size
LASV entry inh: inhibitors of Lassa virus binding or cell entry. Lassa virus pseudotype entry inhibition, cell reporter. Potency, µM (titrated, usually from 37.9 µM), inactives show at the highest dose activity change, negative = inhibition, usual class: inhibitors. hit rate 1.2% among 300,000; calls by dose curve; tested in HEK293 cells; note: nearly all actives have a fitted effect of over 50% in size
Vaccinia Venus: vaccinia inhibition (Venus reporter). Vaccinia virus Venus reporter expression, fluorescence. hit rate 0.46% among 330,000. Potency, µM (series often up to 36.5 µM), inactives show top-dose activity change, negative = inhibition, actives largely listed as inhibitors; calls by dose curve; tested in A549 cells; note: nearly all actives have a fitted effect of over 30% in size
FMDV antiviral: antivirals against foot and mouth disease virus; FMDV antiviral cell-based qHTS; Potency, µM (titrated, usually from 57.9 µM), for inactives: at the top dose activity change, negative = inhibition, usual class: inhibitors; hit rate 1.2% among 410,000; AID 1159524; calls by dose curve; tested in HEK293T cells; note: read-out not given here; nearly all actives have a fitted effect of over 45% in size
* hit, by the source's call; ! = repeats disagree; [ ] = remark or other dose. % is set by controls: 0 for no effect and ±100 for the full control effect; potency is the fitted concentration of half-maximal effect.

`CCOC(=O)c1c(NC(=O)C2=C(C)NC(=S)NC2c2ccc(F)cc2F)sc(C)c1C` (centres undefined) gave MARV entry inh inconclusive, HCV inh inconclusive, Vaccinia mCherry -28%, LASV entry inh inconclusive, Vaccinia Venus -16% and FMDV antiviral 0%.
For CN(c1ccccc1)S(=O)(=O)c1cccc(NC(=O)C2=NN(c3ccccc3)C(=O)CC2)c1 the results were HCV inh 16µM* and FMDV antiviral inconclusive.
For COc1ccc(CNC(=O)CSc2nc(-c3ccccc3)cc(-c3cccs3)c2C#N)cc1 the results were MARV entry inh inconclusive, HCV inh 0%, LASV entry inh -16% and FMDV antiviral -13%.
Screening COc1ccc(CCNc2oc(Cc3ccccc3)nc2C#N)cc1OC returned MARV entry inh inconclusive, HCV inh 10µM*, Vaccinia mCherry -12%, LASV entry inh -15%, Vaccinia Venus -33% and FMDV antiviral 14µM*.
For CN(C)CCCN1c2ccc3ccccc3c2Sc2cccc(Cl)c21 the results were MARV entry inh inconclusive, HCV inh inconclusive, Vaccinia mCherry inconclusive, LASV entry inh inconclusive, Vaccinia Venus inconclusive and FMDV antiviral -18%.
For COc1ccc(C(=O)CC(=O)c2ccccc2O)cc1 the results were MARV entry inh inconclusive, HCV inh inconclusive, Vaccinia mCherry -18%, LASV entry inh inconclusive, Vaccinia Venus -9% and FMDV antiviral 10%.
`Cc1ccc(N(C)S(=O)(=O)c2cccc(C(=O)Nc3ccc(C)cn3)c2)cc1` gave MARV entry inh inconclusive, HCV inh inconclusive, Vaccinia mCherry -26%, LASV entry inh inconclusive, Vaccinia Venus -23% and FMDV antiviral 40µM*.
Screening O=C(CC(=O)NN=Cc1ccc2c(c1)CCC2)NN=Cc1ccc2c(c1)CCC2 returned MARV entry inh 4%, HCV inh inconclusive, Vaccinia mCherry inactive, LASV entry inh -6%[46.1 µM], Vaccinia Venus 0% and FMDV antiviral -14%.
COc1ccccc1CC(=O)N1CCCC(CCC(=O)NCc2ccccc2F)C1 (centres undefined) was read as HCV inh -12% and FMDV antiviral 1%.
`O=C(c1cncs1)N(Cc1cc2cc3c(cc2nc1N1CCOCC1)CCC3)CC1CCCO1` (centres undefined) gave Vaccinia mCherry -7%, Vaccinia Venus -2% and FMDV antiviral 11%.
COCCN(C(=O)Cc1ccc(S(=O)(=O)N2CCOCC2)s1)c1c(N)n(CC(C)C)c(=O)[nH]c1=O was read as MARV entry inh -2%, HCV inh -2%, Vaccinia mCherry -18%, LASV entry inh 8%, Vaccinia Venus -5% and FMDV antiviral -19%.
For O=C(NCCc1ccc(Cl)cc1)c1nnc(Cc2ccc(Cl)cc2Cl)o1 the results were MARV entry inh 4%[46.1 µM], Vaccinia mCherry -17%, LASV entry inh 5%[46.1 µM], Vaccinia Venus -16% and FMDV antiviral 6%.
Screening COC(=O)CC=C1c2ccccc2[C@@H](OC)[C@@H]1C returned MARV entry inh 16%[14.2 µM] and LASV entry inh inconclusive.
CC(C)c1ccc2nc3sc(C(=O)N4CCc5ccccc5C4)c(N)c3cc2c1 was read as MARV entry inh 18%, HCV inh 10µM*, Vaccinia mCherry inconclusive, LASV entry inh 8%, Vaccinia Venus -12% and FMDV antiviral 27%.
Screening COc1cc(/C=N/NC(=O)c2ccc(N(C)S(=O)(=O)c3ccccc3)cc2)cc(OC)c1OC returned MARV entry inh -23%, HCV inh inconclusive, Vaccinia mCherry -12%, LASV entry inh 16%, Vaccinia Venus -20% and FMDV antiviral 0%.
CC1(C)C[C@H](n2[nH]c(=O)c3c2NC(=O)CS[C@@H]3c2ccccc2)CCO1 was read as MARV entry inh 14%.
Screening COc1ccc(NC(=O)c2cc(-c3ccc(C)c(C)c3O)n[nH]2)cc1Cl returned MARV entry inh -38%[46.1 µM], HCV inh 2.5µM*, Vaccinia mCherry -28%, LASV entry inh 17%[46.1 µM], Vaccinia Venus -28% and FMDV antiviral inconclusive.
`COc1cccc(C2(CC(=O)N3CCN(c4nonc4C)CC3)CC(=O)N(C3CCCC3)C2=O)c1` (centres undefined) gave Vaccinia mCherry -3%, Vaccinia Venus -15% and FMDV antiviral 32%.
`O=C(N/N=C/c1cc2ccccc2nc1Cl)[C@H]1C[C@@H]1c1ccccc1` gave MARV entry inh inconclusive, HCV inh inconclusive, Vaccinia mCherry inactive, LASV entry inh 0.37µM*, Vaccinia Venus -15% and FMDV antiviral -20%.
Cc1ccc(Oc2nc3ccccn3c(=O)c2/C=C(\C#N)C(=O)Nc2c(C)n(C)n(-c3ccccc3)c2=O)cc1 was read as MARV entry inh -27%, HCV inh 13%, Vaccinia mCherry -8%, LASV entry inh 0%, Vaccinia Venus -24% and FMDV antiviral inconclusive.
For Cc1ccccc1-c1nc(CN2CCCC(C(=O)NCc3cccnc3)C2)c(C)o1 (centres undefined) the results were MARV entry inh inconclusive, HCV inh inconclusive, LASV entry inh -5% and FMDV antiviral -25%.
`Cc1cccc(Cc2c(C)nc3c(-c4ccccc4)c(C)[nH]n3c2=O)c1` gave MARV entry inh inconclusive, Vaccinia mCherry inconclusive, LASV entry inh inconclusive, Vaccinia Venus inconclusive and FMDV antiviral -9%.
For CC[C@H](C)Cc1cn([C@@H](CCCCNC(=O)OC(C)(C)C)C(=O)NCCCCCCCCCCC(=O)N2CCN(C(=O)OC(C)(C)C)CC2)nn1 the results were HCV inh inconclusive, Vaccinia mCherry -14%, Vaccinia Venus inconclusive and FMDV antiviral 14µM*.
For O=[N+]([O-])c1ccc(O)c(/C=N/Nc2ccccn2)c1 the results were MARV entry inh inconclusive, HCV inh 2.5µM*, Vaccinia mCherry 1.8µM*, LASV entry inh inconclusive, Vaccinia Venus 5µM* and FMDV antiviral -22%.
For COc1ccc(N2CCN(c3ncnc4c3nc3n4CCCCC3)CC2)cc1 the results were Vaccinia mCherry inconclusive, LASV entry inh -12%[46.1 µM], Vaccinia Venus inconclusive and FMDV antiviral 11µM*.
Screening CC(C)(C)n1nnnc1C(c1cccs1)N(Cc1ccccc1)Cc1ccco1 (centres undefined) returned MARV entry inh inconclusive, HCV inh 11µM*, Vaccinia mCherry -10%[1.46 µM], LASV entry inh inconclusive, Vaccinia Venus inconclusive and FMDV antiviral inconclusive.
`Cc1cc2cc(C(c3nnnn3C3CCCC3)N(Cc3cccnc3)Cc3ccco3)c(=O)[nH]c2cc1C` (centres undefined) gave MARV entry inh 4.1µM*, HCV inh -8%, Vaccinia mCherry -10%, LASV entry inh inconclusive, Vaccinia Venus -21% and FMDV antiviral inconclusive.
For Cc1ccc(S(=O)(=O)/C=C/C#N)cc1 the results were MARV entry inh inconclusive, Vaccinia mCherry inactive, LASV entry inh 2.3µM*, Vaccinia Venus -11% and FMDV antiviral -7%.
For COc1cc(C)ccc1OCC(=O)Nc1ccccc1N1CCOCC1 the results were MARV entry inh -12%, HCV inh inconclusive, Vaccinia mCherry inactive, LASV entry inh -20%, Vaccinia Venus -6% and FMDV antiviral -2%.
